# Sampled rows, rich in hits. Any-hit rate of the full collection: about 4.7%.
# D1 antag: blocks dopamine activation of the human D1 receptor. HEK293 TREx D1 cells, calcium flux, dopamine EC80; hits give low values. actives 3.2% (n = 360,000). activity change, negative = inhibition, % at 10 µM. P21728. AID 504652; in the data active = activity change below about -30%; also: % is scaled to controls: 0 for no effect and ±100 for the full control effect
# Target sequence (P21728 whole entry, looked up): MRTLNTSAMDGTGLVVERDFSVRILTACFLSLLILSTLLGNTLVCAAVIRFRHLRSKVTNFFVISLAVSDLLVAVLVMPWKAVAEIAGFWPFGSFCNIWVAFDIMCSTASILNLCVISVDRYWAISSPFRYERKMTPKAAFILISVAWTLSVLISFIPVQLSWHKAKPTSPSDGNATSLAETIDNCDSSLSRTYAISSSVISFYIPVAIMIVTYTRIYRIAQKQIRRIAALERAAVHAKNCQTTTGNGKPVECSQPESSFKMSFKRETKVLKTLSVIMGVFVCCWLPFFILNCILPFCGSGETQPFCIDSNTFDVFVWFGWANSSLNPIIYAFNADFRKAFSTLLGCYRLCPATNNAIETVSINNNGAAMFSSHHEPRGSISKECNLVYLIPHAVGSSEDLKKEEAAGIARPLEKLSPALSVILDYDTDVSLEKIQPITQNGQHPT
#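 Antagonism measured as reduced calcium response to an EC80 dopamine addition following 180 s compound pre-read; cells were inducible HEK293 Trex D1 plated overnight at 30 C, read kinetically at 1 cycle/sec.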
# D1 agonist: activates the human D1 dopamine receptor. P21728. HEK293 T-REx D1 cells, calcium flux, agonist mode. activation, % at 2 µM. actives 1% (n = 360,000); also: 0% is about no effect
#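 Tetracycline-induced HEK293 TREx D1 cells, force-coupled to calcium signalling, were dye-loaded with a no-wash calcium kit. Compound was pin-added after a 10 s baseline. Fluorescence was read kinetically at 1 cycle/s for 180 s, with calcium rises flagged as agonism.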
# TRHR PAM: allosterically enhances the human TRH receptor. actives 0.66% (n = 360,000). TRHR cells, fluo-8 calcium fluorescence, EC20 TRH enhancement. P34981. enhancement, % at 2 µM. AID 493056; in the data active = enhancement above about 30%; also: 0% is about no effect
#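 Enhancer read-out: after compound pinning and an initial kinetic agonist-mode read, an EC20 of TRH (10 nM final) was injected and fluo-8 calcium signal (Ex 480/Em 530) followed at 1 s/cycle for 100 cycles in TRHR-expressing cells.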
# D1 potentiator: enhances dopamine response at the human D1 receptor; actives 0.036% (n = 360,000); P21728; HEK293 TREx D1 cells, calcium flux, dopamine EC20 potentiation; potentiation, % at 10 µM; in the data active = potentiation above about 30%; also: 0% is about no effect
# TRHR ag: agonists of human TRH receptor | activation, % at 2 µM | TRHR cells, calcium flux fluo-8, FDSS agonist mode | actives 0.18% (n = 360,000) | P34981; also: 0% is about no effect
#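 Agonist-mode FDSS calcium read (Ex 480/Em 530, 1 s cycles) in 1536-well TRHR cells with fluo-8 dye, after 10-cycle baseline and 23 nL compound addition; TRH at EC20 (10 nM final) added afterwards for the enhancer phase.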
# An asterisk follows results filed as active; . = no result shown; ! = not active in a repeat. Rule as the data show it, unless noted: active = activation above about 30%; inactive = the rest.
SMILES,D1 antag,D1 agonist,TRHR PAM,D1 potentiator,TRHR ag
CC(=O)Nc1nc(S(=O)(=O)c2ccc(C)cc2)c(Cl)s1,-5.5,0.7,-4.2,0.8,0.4
O=C1C(Cl)=C(Nc2ccccc2)C(=O)c2ccccc21,-57.8*,6.8,-17.7,-6.9,-0.7
N#CC1=C(N)Oc2cc(O)c(Cl)cc2C1c1ccccc1F (stereo not given),0.5,165.6*,7.6,14.8,55.3*
COc1ccc2nc(NC(=O)c3nc(S(=O)(=O)Cc4cccc(C)c4)ncc3Cl)sc2c1,-30.8*,0.6,-7.0,-2.5,-0.2
CC(=O)c1ccc(NC(=O)/C=C/c2ccc(C)cc2)cc1,-9.0,4.3,-3.2,-4.8,-0.1
CCNc1nc(N2CCOCC2)nc(N(c2ccccc2)c2ccccc2)n1,15.2,-0.4,36.8*,-8.2,-1.1
CC1(c2ccccc2)CC(C)(C)N(C(=O)c2cccc(Cl)c2)c2ccccc21 (stereo not given),4.7,1.4,-11.8,3.8,2.0
COC(=O)CN1C(CN2CCOCC2)=Nc2ccc(Br)cc2C1c1ccccc1 (stereo not given),-48.8*,0.8,4.2,-6.6,0.5
CC(CCc1ccccc1)NC(=O)CSc1n[nH]c(-c2ccccc2)n1 (stereo not given),-13.3,4.4,-8.9,-3.4,-0.1
Cc1ccc(OCCn2cnc3c2c(=O)n(C)c(=O)n3C)cc1,-31.7*,5.7,3.0,-6.4,0.4
CCOc1cc(CNC(=O)CN2CCSc3ccccc32)cc(OCC)c1OCC,2.3,2.2,6.5,-1.6,-0.4
O=C(NC(=S)Nc1ccc(Cl)cc1)c1ccccc1,-53.2*,13.4,9.0,-5.4,5.1
COc1ccc(N2CCN(C(=O)CCc3c(C)nc4cc(-c5cccc(F)c5)nn4c3C)CC2)cc1,20.7,0.3,36.8*,0.3,-0.2
COc1cccc(-c2ccc3c(N)c(C(=O)Nc4cc(C(F)(F)F)ccc4OC)sc3n2)c1,-35.5*,4.2,-0.5,-1.1,-0.9
CN=c1c([N+](=O)[O-])nn(-c2ccc3c(c2)OCCO3)n1O,2.5,3.2,-0.8,-0.3,0.0
Cc1ccccc1CN1C(=O)c2ccccc2S(=O)c2ccc(C(=O)NCc3ccc4c(c3)OCO4)cc21 (stereo not given),5.5,3.2,-1.2,-2.8,0.3
Cc1ccc(NC(=O)CN2C(=O)c3ccccc3C2=O)cc1,-2.5,0.8,40.1*,-5.1,0.3
CCOC(=O)c1c(C)[nH]c(C)c1S(=O)(=O)N1CCC(C(=O)NCc2ccc(OC)cc2)CC1,-11.0,-0.1,-4.5,-0.1,-0.1
CC1CCc2onc(C(=O)N3CCN(c4cccc(C(F)(F)F)c4)CC3)c2C1 (stereo not given),-1.8,18.2,21.6,1.7,-0.7
CCOc1ccc(NC(=O)Cn2c(=O)n(-c3cccc(Cl)c3)c(=O)c3c2c2cc(C)ccc2n3C)cc1,-3.6,2.0,-2.6,-0.8,-0.4
COc1ccccc1CNC(=O)CSC1=Nc2ccccc2N=C(c2ccc(F)cc2)C1,3.1,8.9,-7.5,-2.5,2.5
CC(C)Oc1ccc(CCC(=O)NNC(=S)Nc2ccccc2)cc1,-31.5*,8.6,-2.0,-1.9,-0.7
Cc1cc(C)cc(NC(=O)CCC(=O)N2CCSc3ccccc32)c1,-58.1*!,1.3,2.2,-2.4,0.1
Cc1[nH]c2c(C)cccc2c1CCNC(=O)c1cc2ccccc2oc1=O,3.4,-0.7,2.6,-5.3,1.7
Cc1ccc(CNc2nc3ccccc3c3nc(-c4cccc(C)c4)nn23)cc1,-14.9,0.4,-1.0,-6.8,0.0
SMILES,D1 antag,D1 agonist,TRHR PAM,D1 potentiator,TRHR ag
CCc1ccccc1NC(=O)C1CCN(S(=O)(=O)c2cn(C)cn2)CC1,-9.7,0.5,-2.3,0.0,0.2
Cc1cc(C)nc(NC(=O)c2c(-c3c(Cl)cccc3Cl)noc2C)n1,12.9,-0.6,14.8,-4.4,0.3
Cc1cccnc1NC(=O)C1CCN(S(=O)(=O)c2ccc3c(c2)CCC(=O)N3)CC1,-42.6*,0.2,-2.2,1.9,0.4
COC(=O)c1ccc(NC(=S)NC2CCCCC2C)cc1 (stereo not given),-13.7,23.4,-5.0,-4.8,0.6
CCN(C(=O)Cn1c(SCc2ccccc2F)nc2cccnc21)c1ccccc1,1.9,2.5,-49.9,0.8,3.0
COc1cc2c(cc1OC)[C@@H]1O[C@](CCCCN3C(=O)c4ccccc4C3=O)(C2)Oc2cc(C)n(-c3ccccc3)c(=O)c21,-4.1,4.8,-0.5,-3.0,0.5
Cc1ccc(C)c(OCCCCn2cnc3ccccc3c2=O)c1,-19.3,39.4*,3.8,-6.4,-0.6
CCOC(=O)C1=C(CN2CCN(c3ccccc3)CC2)NC(=O)NC1c1ccc(C)cc1 (stereo not given),9.4,3.4,6.2,2.6,-1.4
N#Cc1c(Cl)nc(SCc2ccccc2)nc1-c1ccccc1,-32.2*,1.5,2.9,-5.7,-0.1
Cc1nnc(SCCn2c(N3CCC(C)CC3)nc3c2c(=O)[nH]c(=O)n3C)s1,-60.0*,1.3,9.8,-9.2,-0.5
Cc1ccccc1OCCN1C(=O)c2ccccc2C1=O,-8.2,-1.6,-3.6,-0.2,-0.1
CCNC(=S)Nc1cccc([N+](=O)[O-])c1,-12.6,9.2,-4.0,-5.5,0.3
C=CCc1ccccc1OCC(O)CN1CCN(c2ccc(OC)cc2)CC1 (stereo not given),-64.3*,4.6,-1.1,-8.0,-0.8
CN(C)c1ccc(/C=C/C(=O)c2cccc(Br)c2)cc1,-75.2*,771.9*,-10.0,-10.7,147.6*
Cn1c(=O)[nH]c(=O)c2c1nc(CN1CCN(c3cccc(Cl)c3)CC1)n2CCCc1ccccc1,-30.9*,2.3,-15.0,-8.2,-0.5
Cc1cccc(NC(=O)CSc2nc(-c3cccs3)nc3cc(=O)[nH]n23)c1,-3.9,2.0,-4.3,2.0,0.0
S=C(Nc1ccccc1)NC1CCN(Cc2ccccc2)CC1,-5.2,12.9,-1.5,-5.6,2.1
COc1ccc(C)cc1Nc1c2c(nc3ccccc13)CCC2,-55.0*!,6.4,-4.8,-9.9,1.1
Cc1c(C(=O)N2CCN(c3ccc([N+](=O)[O-])cc3)CC2)sc2ncn(CC(=O)N3CCOCC3)c(=O)c12,8.9,53.6*,10.7,.,-1.7
O=S(=O)(c1ccc(C(F)(F)F)cc1)N1CCN(CCOc2ccccc2)CC1,-38.8*,18.5,2.2,-3.5,1.1
CCOC(=O)/C(=C/C=C1\Sc2cc(C)c(C)cc2N1CC)C(C)=O,-11.8,348.5*,21.5,8.8,249.5*
COc1ccccc1N1CCN(CCCC(=O)c2ccc(F)cc2)CC1,-80.0*,6.1,21.9,-9.1,0.3
O=C(CSc1nc2ccccc2s1)NCC1CCCO1 (stereo not given),-32.7*,1.1,6.6,-7.5,0.0
CCCOc1ccc(CNC(=O)C(C)n2nc(C)n3c(cc4occc43)c2=O)cc1 (stereo not given),10.1,0.0,-6.9,2.3,0.3
Cn1c(C(=O)N2CCCc3ccccc32)cc2sccc21,-18.5,44.5*,10.1,-7.3,-0.4
